From PubChem BioAssay AID1159580 (chemical genetic matrix, 2015)
“And” between values parts separate entries of the source, which are not always exact repeats. Identical values can stand only once. In all, about 5,500 compounds went through this assay and about 2,000 (36%) were called active. Not shown: some 18% with an inconclusive outcome. Rule as the data show it: active = normalized growth mostly below about 0.91 (no sharp cut-off); inconclusive = no clear call, values can overlap the other calls; inactive = mostly above about 0.92. The list shows a part of the results.

Test: chemical genetic growth profiling, strain panel (AID 1159580);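 also: tested at 20 µM; growth read once vehicle control cultures reached saturation at 30 °C; 1 = growth at the plate median or of vehicle wells; lower values mean less growth of the strain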
Conditions: S. cerevisiae deletion strains, growth OD

Measured: normalized growth

C=C[C@@H](C1=CC(=O)C(OC)=C(OC)C1=O)c1ccccc1
active: locus YAL021C, strain ccr4, stronger effect = lower value 0.899 | locus YAL026C, strain drs2, stronger effect = lower value 0.405 | locus YAL030W, strain snc1, stronger effect = lower value 0.825 | locus YBL061C, strain skt5, stronger effect = lower value 0.859 | locus YBR009C, strain hhf1, stronger effect = lower value 0.273 | locus YBR021W, strain FUR4, stronger effect = lower value 0.516 | locus YBR023C, strain chs3, stronger effect = lower value 0.816 | locus YBR231C, strain swc5, stronger effect = lower value 0.742 | locus YBR279W, strain paf1, stronger effect = lower value 0.703 | locus YCL011C, strain gbp2, stronger effect = lower value 0.307 | locus YCL016C, strain dcc1, stronger effect = lower value 0.581 | locus YCL069W, strain vba3, stronger effect = lower value 0.45 | locus YCR088W, strain abp1, stronger effect = lower value 0.911 | locus YDL035C, strain GPR1, stronger effect = lower value 0.277 | locus YDL192W, strain arf1, stronger effect = lower value 0.266 | locus YDR137W, strain rgp1, stronger effect = lower value 0.694 | locus YDR150W, strain NUM1, stronger effect = lower value 0.61 | locus YDR162C, strain NBP2, stronger effect = lower value 0.0631 | locus YDR297W, strain sur2, stronger effect = lower value 0.802 | locus YDR318W, strain mcm21, stronger effect = lower value 0.181 | locus YDR334W, strain swr1, stronger effect = lower value 0.472 | locus YDR388W, stronger effect = lower value 0.827 | locus YDR392W, strain spt3, stronger effect = lower value 0.146 | locus YDR502C, strain sam2, stronger effect = lower value 0.665 | locus YEL003W, strain gim4, stronger effect = lower value 0.553 | locus YEL061C, strain CIN8 (second series), stronger effect = lower value 0.642 | locus YER015W, strain faa2, stronger effect = lower value 0.588 | locus YER155C, strain BEM2 (second series), stronger effect = lower value 0.413 | locus YER167W, strain BCK2, stronger effect = lower value 0.252 | locus YFR010W, strain ubp6, stronger effect = lower value 0.869 | locus YGL086W, strain mad1, stronger effect = lower value 0.142 | locus YGL173C, strain kem1, stronger effect = lower value 0.632 | locus YGL227W, strain vid30, stronger effect = lower value 0.473 | locus YGL240W, strain doc1, stronger effect = lower value 0.723 | locus YGL248W, strain PDE1, stronger effect = lower value 0.125 | locus YGL253W, strain hxk2, stronger effect = lower value 0.838 | locus YGR078C, strain PAC10, stronger effect = lower value 0.0851 | locus YGR135W, strain pre9, stronger effect = lower value 0.306 | locus YGR252W, strain gcn5, stronger effect = lower value 0.369 | locus YHR013C, strain ard1, stronger effect = lower value 0.507 | locus YHR027C, strain rpn1, stronger effect = lower value 0.775 | locus YHR030C, strain SLT2, stronger effect = lower value 0.0586 and 0.753 | locus YHR094C, strain hxt1, stronger effect = lower value 0.782 | locus YHR129C, strain ARP1, stronger effect = lower value 0.212 | locus YHR142W, strain chs7, stronger effect = lower value 0.603 | locus YHR200W, strain rpn10, stronger effect = lower value 0.788 | locus YIL066C, strain RNR3, stronger effect = lower value 0.148 | locus YIL073C, strain SPO22, stronger effect = lower value 0.341 | locus YIL125W, strain kgd1, stronger effect = lower value 0.919 | locus YJL092W, strain hpr5, stronger effect = lower value 0.883 | locus YJL095W, strain BCK1 (second series), stronger effect = lower value 0.468 | locus YJL115W, strain asf1, stronger effect = lower value 0.82 | locus YJL164C, strain tpk1, stronger effect = lower value 0.376 | locus YJL166W, strain qcr8, stronger effect = lower value 0.245 | locus YJL168C, strain set2, stronger effect = lower value 0.881 | locus YJR066W, strain TOR1, stronger effect = lower value 0.716
inactive: locus YBR171W, strain sec66, stronger effect = lower value 0.996 | locus YBR229C, strain ROT2, stronger effect = lower value 0.989 | locus YCL029C, strain bik1, stronger effect = lower value 0.968 | locus YDL005C, strain med2, stronger effect = lower value 1 | locus YDL040C, strain nat1, stronger effect = lower value 1.01 | locus YDL074C, strain BRE1, stronger effect = lower value 0.962 | locus YDL101C, strain DUN1, stronger effect = lower value 0.97 | locus YDL185W, strain tfp1, stronger effect = lower value 0.945 | locus YDR001C, strain nth1, stronger effect = lower value 0.997 | locus YDR069C, strain doa4, stronger effect = lower value 0.995 | locus YDR101C, strain arx1, stronger effect = lower value 0.998 | locus YDR159W, strain sac3, stronger effect = lower value 1.02 | locus YDR195W, strain ref2 1.09 | locus YDR335W, strain msn5, stronger effect = lower value 0.977 | locus YEL037C, strain rad23, stronger effect = lower value 0.952 | locus YER016W, strain bim1, stronger effect = lower value 0.999 | locus YER110C, stronger effect = lower value 0.97 | locus YER111C, strain swi4, stronger effect = lower value 0.994 | locus YER155C, strain BEM2, stronger effect = lower value 0.985 | locus YGL078C, strain dbp3, stronger effect = lower value 0.966 | locus YGL167C, strain pmr1, stronger effect = lower value 0.972 | locus YHR079C, strain IRE1 (second series), stronger effect = lower value 0.96 | locus YHR079C, strain IRE1, stronger effect = lower value 0.888 | locus YIR030C, strain dcg1, stronger effect = lower value 0.967 | locus YJL129C, strain trk1, stronger effect = lower value 0.978 | locus YJL134W, strain LCB3, stronger effect = lower value 0.986 | locus YJL154C, strain vps35, stronger effect = lower value 1.01 | locus YJL187C, strain SWE1 (second series), stronger effect = lower value 0.977
0.892 (inactive) and 0.782 (active): locus YJL095W, strain BCK1, stronger effect = lower value
